This note sets out measurements from PubChem BioAssay AID2094 (Broad Institute, 2009).

The campaign covered roughly 300,000 compounds. About 1,200 (0.4%) were called active. The sample holds actives, similar compounds and a random draw of the others, so the mix is not that of the screen. Values without a mark were called inactive. No stated cut-off is given here; in the data, active means activity change below about -75% (passing the limit was not always enough); inconclusive means no clear call, values can overlap the other calls.

A short description of this experiment: Vibrio harveyi AI-2 quorum sensing modulators, primary screen, JMH597 strain, luminescence/OD600 ratio (AID 2094).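 Further: luminescence divided by OD600 gain over 9 h not by final OD600 alone.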 The settings on record: Vibrio harveyi JMH597 AI-2 luminescence/OD600 ratio, 9 h; at 7.5 µM; stronger effect = lower value; 0 = neutral-control median; strain lacks LuxN and CqsS sensors.
As to `COc1ccc(OCCC(=O)c2ccc(OC)cc2)cc1`, the activity change was 30.2%.

With `Cn1nnnc1SCC(=O)Nc1nc2ccccc2s1`, the activity change was 32.4%.

For the molecule `CN(C)S(=O)(=O)N1CCC(Oc2cccc(C(=O)NCCCC3CCCC3)c2)CC1`, the activity change was 1.44%.

In the case of `O=S(=O)(Nc1cccc(Oc2ccc(Cl)cc2)n1)c1ccc(F)cc1`, the activity change was -97.1% (active).

As for `NC(=O)c1ccc(NC(=O)COC(=O)c2ccc([N+](=O)[O-])cc2)cc1`, the activity change is 17.8%.

Turning to `COc1cccc(C(=O)NC(=O)Nc2nc(C)cc(C(F)(F)F)n2)c1`, the activity change was 11%.

On to `COc1ccc(C(=O)NNC(=S)NC(=O)c2ccccc2)cc1`, for which the activity change is -106% (active).

Turning to `O=C(/C=C/c1ccco1)Nc1ccc(Oc2ccccc2)cc1`, the activity change was -83.2% (active).

As for `C=CCSc1nsc(NC(=O)Nc2cccc(C(C)=O)c2)n1`, the activity change was -85% (active).

As for `COc1cccc(NC(=O)NCCN2CCCCC2)c1`, the activity change is 8.92%.

For the molecule `Cc1cc(C)c2nc(-c3cccnc3)cc(C(=O)Nc3ccc(S(=O)(=O)Nc4onc(C)c4C)cc3)c2c1`, the activity change was 39.3%.

As to `O=S(=O)(Nc1ccccn1)c1ccc(Oc2ccccc2)cc1`, the activity change is 21.1%.

Turning to `C/C(CC1CC(C)(C)OC1=O)=N/Nc1nc(-c2ccccc2)cs1` (centres undefined), the activity change was 26.9%.

On to `CCc1cccc(NC(=O)CCCN2C(=O)C(c3ccccc3)Oc3cccnc32)c1` (centres undefined), for which the activity change is 34.6%.

For `O=S(=O)(c1ccc(Cl)cc1)N1CCCN(c2ccc(C(F)(F)F)cn2)CC1`, the activity change is 6.59%.

On to `Cc1cccc(C(=O)OCC(=O)Nc2ccc(F)cc2)c1`, for which the activity change was -25.5%.

`O=C(Nc1cccnc1)c1cccc(S(=O)(=O)N2CCCC2)c1`: the activity change was 6.26%.

`COc1ccc(-c2nn(-c3ccccc3)cc2/C=C\C(=O)Nc2ccc(C(=O)O)cc2)cc1`: the activity change was 21.3%.

`O=C(O)c1ccc(N/N=C/c2cn(-c3ccccc3)nc2-c2cccs2)cc1`: the activity change is -83.5% (active).

Consider `Cc1ccccc1C(=O)N1CCN(c2ccc(NC(=O)c3cccs3)cc2)CC1`, for which the activity change is 11.9%.

`C/C=C/C(=O)OCc1csc(CC(=O)Nc2ccccc2C)n1`: the activity change is 48.5%.

For the molecule `COc1ccccc1NC(=O)COC(=O)Cc1ccc(S(=O)(=O)N2CCCCC2)s1`, the activity change was 2.99%.

Consider `CN(C)c1ccc(/C=C/C(=O)c2ccc(O)cc2)cc1[N+](=O)[O-]`, for which the activity change was -93% (active).

As to `CCNc1nc(NC(C)C)nc(OCCOC(=O)c2ccccc2)n1`, the activity change was 23.7%.

`O=C1C2CCCN2C(=O)N1CCCCN1CCN(c2cccc(C(F)(F)F)c2)CC1` (centres undefined): the activity change is 12.2%.

For `CCc1ccccc1NC(=O)CCOc1ccccc1`, the activity change is 24.5%.

`Cc1ccc(OCc2cc(C(=O)N(C)CCn3ccnc3C)no2)cc1C`: the activity change was 14.9%.

As for `CCCCCc1ccc(-c2ccc(OCC)cc2)nc1`, the activity change is -0.256%.

For the molecule `Cc1c(NC(=O)C(C)OC(=O)c2c3c(nc4ccccc24)CCC(C)C3)c(=O)n(-c2ccccc2)n1C` (centres undefined), the activity change is 5.39%.
